Assay [1] in a line: p53 stabilisation in HPV-positive human cells, imaging, p53-positive nuclei imaging, 24 h, 48 h (AID 1508601). The following applies: 24/48 h.
For assay [2], the target named is Cellular tumor antigen p53 (Homo sapiens) (UniProt P04637). The description is as above. The conditions noted are these: 24/48 h, stronger effect = higher value.
The mark [3] stands for this setting: measured here: cell number at 24 h, Library stock concentration: 10 mM.
Setting [4] is: measured here: cell number at 48 h, Library stock concentration: 10 mM.
[5] abbreviates: Library stock concentration: 10 mM.
Setting [6] is: measured here: p53 positive nuclei at 24 h, Library stock concentration: 10 mM.
The mark [7] stands for this setting: measured here: cell number at 24 h, concentration not given here.
The mark [8] stands for this setting: measured here: cell number at 48 h, concentration not given here.
Setting [9] is: measured here: p53 positive nuclei at 24 h, concentration not given here.
The mark [10] stands for this setting: measured here: cell number at 24 h, Library stock concentration: 3.33 mM.
The mark [11] stands for this setting: measured here: cell number at 48 h, Library stock concentration: 3.33 mM.
Where [12] appears, read: Library stock concentration: 3.33 mM.
The mark [13] stands for this setting: measured here: p53 positive nuclei at 24 h, Library stock concentration: 3.33 mM.
The mark [14] stands for this setting: measured here: cell number at 24 h, Library stock concentration: 80 uM.
[15] abbreviates: measured here: cell number at 24 h, Library stock concentration: 400 uM.
The mark [16] stands for this setting: measured here: cell number at 24 h, Library stock concentration: 2 mM.
[17] abbreviates: measured here: cell number at 48 h, Library stock concentration: 80 uM.
Where [18] appears, read: measured here: cell number at 48 h, Library stock concentration: 400 uM.
The mark [19] stands for this setting: measured here: cell number at 48 h, Library stock concentration: 2 mM.
Setting [20] is: Library stock concentration: 80 uM.
Where [21] appears, read: Library stock concentration: 400 uM.
Setting [22] is: Library stock concentration: 2 mM.
Where [23] appears, read: measured here: p53 positive nuclei at 24 h, Library stock concentration: 80 uM.
The mark [24] stands for this setting: measured here: p53 positive nuclei at 24 h, Library stock concentration: 400 uM.
The mark [25] stands for this setting: measured here: p53 positive nuclei at 24 h, Library stock concentration: 2 mM.

The structures appear in SMILES notation. Hit rate of the full screen: of about 5,700 compounds, about 85 (1%) were called active. No stated cut-off is given here; in the data, active means p53-positive nuclei above about 36% (passing the limit was not always enough); inactive means the rest. The entries come from a sample that favours actives as a whole. Peptide text beside a SMILES is read from it.

Chain of Cellular tumor antigen p53 (Homo sapiens) (P04637 whole entry, looked up): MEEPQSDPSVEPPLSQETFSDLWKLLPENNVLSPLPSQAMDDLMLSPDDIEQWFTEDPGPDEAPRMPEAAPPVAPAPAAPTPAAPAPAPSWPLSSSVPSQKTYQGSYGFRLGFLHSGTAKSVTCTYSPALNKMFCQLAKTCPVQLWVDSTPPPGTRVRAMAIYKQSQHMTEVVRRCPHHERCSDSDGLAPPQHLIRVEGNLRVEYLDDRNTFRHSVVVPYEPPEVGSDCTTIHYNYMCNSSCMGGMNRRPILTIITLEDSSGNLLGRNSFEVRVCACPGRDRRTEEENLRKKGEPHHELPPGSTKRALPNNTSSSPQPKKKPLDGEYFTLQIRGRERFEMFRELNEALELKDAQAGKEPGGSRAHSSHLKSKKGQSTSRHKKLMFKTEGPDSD

In the case of `COc1ccc(CC(NC(=O)C(C)NC(=O)CN2CCOCC2)C(=O)NC(Cc2ccccc2)C(=O)[C@@]2(C)CO2)cc1` (stereo not given in full), the nuclei count, normalised in assay [1] (measured here: cell number at 24 h, Library stock concentration: 46 uM) stood at 107%; in assay [1] (measured here: cell number at 24 h, Library stock concentration: 278 uM) it was 109%; in assay [1] (measured here: cell number at 24 h, Library stock concentration: 1.67 mM), 57.1%; in assay [1] (setting [3]) it was 52.6%; in assay [1] (measured here: cell number at 48 h, Library stock concentration: 46 uM), 113%; in assay [1] (measured here: cell number at 48 h, Library stock concentration: 278 uM) it was 113%. Further, the nuclei count, normalised was 43.8% in assay [1] (measured here: cell number at 48 h, Library stock concentration: 1.67 mM) and 39.6% in assay [1] (setting [4]). The p53-positive nuclei, normalised was -0.326% (inactive) in assay [2] (Library stock concentration: 46 uM); 0.734% (inactive) in assay [2] (Library stock concentration: 278 uM); 103% (active) in assay [2] (Library stock concentration: 1.67 mM); 102% (active) in assay [2] (setting [5]); -0.151% in assay [2] (measured here: p53 positive nuclei at 24 h, Library stock concentration: 46 uM); 0.483% in assay [2] (measured here: p53 positive nuclei at 24 h, Library stock concentration: 278 uM). In addition, the p53-positive nuclei, normalised in assay [2] (measured here: p53 positive nuclei at 24 h, Library stock concentration: 1.67 mM) turned out to be 146%; in assay [2] (setting [6]) it was 144%.

Turning to `COC(=O)[C@H](Cc1ccccc1)NC(=O)[C@@H](N)CC(=O)O` (H-Asp-Phe-OMe), the nuclei count, normalised turned out to be 91.1% in assay [1] (setting [7]) and 92% in assay [1] (setting [8]). For the same compound, the p53-positive nuclei, normalised was -0.024% (inactive) in assay [2] (concentration not given here) and -0.251% in assay [2] (setting [9]).

Take `COC(=O)C(Cc1ccccc1)NC(=O)C(N)CC(=O)O` (stereo not drawn) (H-Asp-Phe-OMe; configuration not given here): the nuclei count, normalised in assay [1] (setting [10]) was found to be 101%; in assay [1] (setting [11]), 94.9%. Further, the p53-positive nuclei, normalised is -0.0669% (inactive) in assay [2] (setting [12]) and -0.12% in assay [2] (setting [13]).

Regarding `CC(C)c1nc(CN(C)C(=O)NC(CCN2CCOCC2)C(=O)NC(CCC(Cc2ccccc2)NC(=O)OCc2cncs2)Cc2ccccc2)cs1` (stereo not given), the nuclei count, normalised in assay [1] (setting [10]) worked out at 98.1%; in assay [1] (setting [11]), 96.3%. In addition, the p53-positive nuclei, normalised in assay [2] (setting [12]) was 4.22% (inactive); in assay [2] (setting [13]) it was 4.44%.

As to `CC(C)C(N)C(=O)NC(Cc1ccccc1)C(=O)O` (stereo not given), the nuclei count, normalised in assay [1] (setting [14]) stood at 118%; in assay [1] (setting [15]), 113%; in assay [1] (setting [16]), 112%; in assay [1] (setting [3]) it was 113%; in assay [1] (setting [17]) it was 107%; in assay [1] (setting [18]) it was 100%. The nuclei count, normalised came to 103% in assay [1] (setting [19]) and 102% in assay [1] (setting [4]). Further, the p53-positive nuclei, normalised is -0.188% (inactive) in assay [2] (setting [20]); 0.0868% (inactive) in assay [2] (setting [21]); -0.0686% (inactive) in assay [2] (setting [22]); -0.0304% (inactive) in assay [2] (setting [5]); -0.0726% in assay [2] (setting [23]); -0.0759% in assay [2] (setting [24]). The p53-positive nuclei, normalised in assay [2] (setting [25]) is 0.0367%; in assay [2] (setting [6]), -0.118%.

Turning to `C[C@H]1O[C@@H](O[C@H]2[C@@H](O)C[C@H](O[C@H]3[C@@H](O)C[C@H](O[C@H]4CC[C@]5(C)C6CC[C@]7(C)[C@@H](C8=CC(=O)OC8)CC[C@]7(O)C6CC[C@@H]5C4)O[C@@H]3C)O[C@@H]2C)C[C@H](O)[C@@H]1O` (stereo not given in full), the nuclei count, normalised came out at 49% in assay [1] (setting [7]) and 31% in assay [1] (setting [8]). The p53-positive nuclei, normalised in assay [2] (concentration not given here) is 16.9% (inactive); in assay [2] (setting [9]) it was 3.09%.

For the compound `CC(C)OC(=O)CCC/C=C\C[C@@H]1[C@@H](/C=C/[C@@H](O)CCc2ccccc2)[C@H](O)C[C@@H]1O`, the nuclei count, normalised in assay [1] (setting [7]) stood at 106%; in assay [1] (setting [8]), 105%. Besides, the p53-positive nuclei, normalised is 0.0477% (inactive) in assay [2] (concentration not given here) and -0.0131% in assay [2] (setting [9]).

As to `CCN(CC)C(=O)[C@]1(c2ccccc2)CC1CN` (stereo not given in full), the nuclei count, normalised worked out at 107% in assay [1] (setting [10]) and 99.9% in assay [1] (setting [11]). Also, the p53-positive nuclei, normalised in assay [2] (setting [12]) was -0.0572% (inactive); in assay [2] (setting [13]) it was -0.236%.

For the compound `COc1cccc(CN2CCN(c3ccc4cccc(OC)c4n3)CC2)c1`, the values for the nuclei count, normalised in assay [1] (setting [7]) and in assay [1] (setting [8]) were 109% and 114%, respectively. In addition, the p53-positive nuclei, normalised was 0.13% (inactive) in assay [2] (concentration not given here) and 0.279% in assay [2] (setting [9]).

For the compound `O=C(O)CCC/C=C\C[C@@H]1[C@@H](/C=C/[C@H](O)CCc2ccccc2)[C@H](O)C[C@@H]1O`, the results for the nuclei count, normalised in assay [1] (setting [7]) and in assay [1] (setting [8]) were 107% and 108%, respectively. Further, the p53-positive nuclei, normalised was -0.104% (inactive) in assay [2] (concentration not given here) and -0.0183% in assay [2] (setting [9]).

In the case of `O=C(O)CCCC=CCC1C(O)CC(O)C1C=CC(O)COc1cccc(Cl)c1` (stereo not given), the nuclei count, normalised in assay [1] (setting [14]) came to 91.3%; in assay [1] (setting [15]) it was 83%; in assay [1] (setting [16]), 71%; in assay [1] (setting [3]) it was 62.6%; in assay [1] (setting [17]), 91.4%; in assay [1] (setting [18]), 86.3%. The nuclei count, normalised in assay [1] (setting [19]) amounted to 76.4%; in assay [1] (setting [4]) it was 62.3%. The p53-positive nuclei, normalised in assay [2] (setting [20]) was -0.163% (inactive); in assay [2] (setting [21]), -0.108% (inactive); in assay [2] (setting [22]) it was 0.08% (inactive); in assay [2] (setting [5]), 0.269% (inactive); in assay [2] (setting [23]), 0.18%; in assay [2] (setting [24]), 0.0351%. The p53-positive nuclei, normalised in assay [2] (setting [25]) is 0.0627%; in assay [2] (setting [6]), -0.0194%.

For the origin of these results see PubChem BioAssay AID1508601 (ICCB-Longwood Screening Facility, Harvard Medical School, 2020).
